# D2 ag-1 = activates the human D2 dopamine receptor | activation, % (concentration not given with the values) | P14416 | actives 0.084% (n = 360,000) | DiscoveRx PathHunter D2 beta-arrestin, luminescence, 90 min; 100% = 57 uM dopamine signal; in the data active = activation above about 40%
# Target sequence (P14416 whole entry, looked up): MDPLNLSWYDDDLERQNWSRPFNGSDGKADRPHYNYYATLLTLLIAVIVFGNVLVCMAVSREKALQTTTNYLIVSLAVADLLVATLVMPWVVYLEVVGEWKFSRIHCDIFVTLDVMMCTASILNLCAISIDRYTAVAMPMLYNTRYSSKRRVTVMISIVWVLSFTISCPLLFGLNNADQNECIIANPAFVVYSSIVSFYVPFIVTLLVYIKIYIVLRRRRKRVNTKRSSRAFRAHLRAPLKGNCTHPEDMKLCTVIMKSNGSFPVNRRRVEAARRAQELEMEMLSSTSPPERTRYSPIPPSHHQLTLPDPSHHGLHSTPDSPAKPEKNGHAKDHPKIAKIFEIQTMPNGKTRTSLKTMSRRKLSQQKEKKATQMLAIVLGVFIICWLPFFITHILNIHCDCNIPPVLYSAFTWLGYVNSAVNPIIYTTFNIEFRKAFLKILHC
#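 DiscoveRx PathHunter D2 beta-arrestin cells (2,100/well) attached overnight, then compound-stimulated 90 min at 37 C in HBSS/10 mM HEPES/0.1% Tween-20 buffer; beta-galactosidase complementation read by luminescence after 1 h at ambient temperature. Dopamine 57 uM final (EC100) as control.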
# D2 ag-2 = agonists of human D2 dopamine receptor; P14416; actives 0.53% (n = 340,000); HEK293 T-REx D2 cells, calcium flux agonist mode; activation, % at 2 µM;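 active = activation over 3 SD above normal in the single-dose calcium agonist read, cut at about 30% in these data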; note: 0% is about no effect
#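 Tetracycline-induced HEK293 T-REx cells with force-coupled D2 receptor, plated overnight at 30 C, loaded with no-wash calcium dye. After a 10 s baseline, compound was pin-added and calcium flux read kinetically for 180 s; calcium rises flagged agonists.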
# D2 PAM-1 = positively modulates the human D2 dopamine receptor allosterically | P14416 | potentiation, % at 10 µM | actives 0.34% (n = 340,000) | HEK293 T-REx D2, calcium flux, EC20 dopamine potentiation;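 active = potentiation over 3 SD above the plate norm, cut at about 30% in these data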; note: 0% is about no effect
#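 Potentiation of an EC20 dopamine calcium response measured kinetically over 180 s, after a preceding 180 s compound-only read flagging agonists. Cells: inducible Hek293 Trex D2 line, 4000/well, cultured overnight at 30 C before dye loading.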
# D2 antagonist = antagonizes the human D2 dopamine receptor; P14416; HEK293 TREx D2 cells, calcium flux, dopamine EC80; inhibition, % at 10 µM; actives 2% (n = 340,000); in the data active = inhibition above about 30%; inactive = below that, where a call was filed; note: 0% is about no effect
#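 Tetracycline-induced HEK293 TREx cells expressing D2 receptor forced-coupled to calcium signalling, loaded with no-wash calcium dye. Compounds added and calcium flux read 180 s, then dopamine added at EC80 and read a further 180 s.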
# D2 PAM-2 = human D2 receptor positive allosteric modulation. DiscoveRx D2 beta-arrestin cells, luminescence, 90 min; 100% = 57 uM dopamine signal. potentiation, % (test concentration not listed). actives 0.23% (n = 360,000). AID 624464; in the data active = potentiation above about 50%
#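 PathHunter D2 cells, attached overnight at 37 deg C, received compound in DMSO plus dopamine at EC20 (50 nM final) for 90 min at 37 deg C. Beta-arrestin recruitment was read as luminescence after 1 h with detection reagent at ambient temperature.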
# * hit, by the source's call; ? = inconclusive; · = not tested or not shown; ! = a repeat was not active. A selection: hits, their analogues and other compounds. The true share with any hit is near 2.4%.
SMILES,D2 ag-1,D2 ag-2,D2 PAM-1,D2 antagonist,D2 PAM-2
CCOC(=O)C(=CNCC(=O)OC)C(=O)OCC,1,-1,2,36*,4
O=C(CN1CCN(c2ccccn2)CC1)Nc1ccc(Oc2ccccc2)cc1,50*,·,·,·,10
COc1ccc(-c2nnc(SCc3ccccn3)n2C)cc1,-5,-1,1,-14,-4
O=C(CSc1nnc(-c2ccc(F)cc2)o1)N1CCCc2ccccc21,·,-2,0,·,·
C[N+]1(CC(=O)Nc2ccc(F)cc2)CCN(C(=O)c2ccco2)CC1,-1,0,43*,-2,-8
COc1ccccc1Cn1c(CNS(=O)(=O)c2c(C)cc(C)cc2C)nc2cccnc21,·,·,1,·,·
COc1cccc(CNC(=O)c2cc(S(=O)(=O)N3CCCCC3)cn2C)c1,·,1,24,·,·
Cc1oc(-c2ccc(Cl)cc2)cc1C(=O)NC1CCN(Cc2ccccc2)CC1,-3,1,-16,58*,-18
O=C(COC(=O)c1cc[n+]([O-])cc1)NCCc1ccc(Cl)cc1Cl,-14,1,-1,34*,0
CCN(Cc1ccc2c(c1)OCCO2)C(=O)CN1C(=O)NC2(CCCCC2)C1=O,-2,1,4,41*,-3
COc1ccc(NC2=NCCCCC2)cc1,-2,0,0,10,-7
CC(=O)Nc1ccc(S(=O)(=O)Nc2ccccc2C(=O)N2CCCCC2)cc1,-4,-1,31*,3,-9
CCOC(=O)c1c(C)oc2c1c(C(c1ccncc1)N1CCOCC1)c(O)c1ccccc12 (stereo not drawn),8,0,·,-7,69*
COc1ccc(-c2cc(N)n(S(=O)(=O)c3c(F)c(F)c(F)c(F)c3F)n2)cc1OC,0,3,-4,35*,-11
CCOC(=O)CCNCC1COc2ccccc2O1 (stereo not drawn),-2,17,-20,1,-29
CC(=O)c1ccc(OC(=O)COc2ccccc2Cl)cc1,-4,1,-4,48*,-2
CSCCC(NS(=O)(=O)c1ccccc1F)C(=O)N1CCCCCC1 (stereo not drawn),4,0,20,44*,-6
CCc1ccccc1NC1Nc2cc(C)nn2S1 (stereo not drawn),-4,0,56*,8,-8
CC(=O)Cn1c(CN2CCCC2)nc2ccccc2c1=O,-5,1,-4,35*,-6
CC1CN(C(=O)/C(C#N)=C2\N=C(NC(=O)c3ccccc3Cl)c3ccccc32)CC(C)O1 (stereo not drawn),·,0,2,59*,·
Cc1c(C(=O)N(C)C)sc2c1c(=O)n(-c1ccc(Cl)c(Cl)c1)c(=O)n2CC(=O)N1CCCCC1C (stereo not drawn),·,0,2,·,·
CCOc1ccc(NC(=O)Cn2c(=O)n(CCCCCC(=O)NCc3ccccc3)c(=O)c3sccc32)cc1,·,-1,-1,·,·
CCc1nnc2n1N=C(c1ccc(OC)cc1)CS2,-3,0,4,34*,-7
Cc1cc(Br)ccc1NC(=O)CNC(=O)COc1ccccc1C,-5,0,-14,32*,-13
Cc1cccc(S(=O)(=O)c2c(N)n(Cc3ccco3)c3nc4ccccc4nc23)c1,-3,3,45*,4,-9
SMILES,D2 ag-1,D2 ag-2,D2 PAM-1,D2 antagonist,D2 PAM-2
CCOC(=O)c1c(C)oc2nc(C)nc(N(C)Cc3ccccc3)c12,·,0,0,·,·
CCC(=O)NCCn1c(C)cc2ccccc21,0,1,9,-14,-3
CCCCCCC(C)NC(=S)Nc1cc(S(=O)(=O)N(C)C)ccc1C (stereo not drawn),-1,1,-27,92*,-41
CCN(CC)CCN(C(=O)c1ccco1)c1nc2c(C)c(C)ccc2s1,·,2,-14,·,·
O=C(CSc1ccc(Br)cc1)NCC(c1ccco1)N1CCCCC1 (stereo not drawn),-4,0,0,39*,3
CCOc1ccc(NCc2cc3c(C(C)(C)C)nn(-c4ccccc4)c3[nH]c2=O)cc1,-4,0,2,-7,-33
Cc1oc(-c2ccccc2)nc1Cn1c(=O)cc(-c2ccccc2)c2c(C)nn(C)c21,·,-2,7,·,·
Cc1ccc2c(c1)N(CC(=O)N1CCCC1)C(=O)CO2,-3,1,-8,1,-2
Cc1cccc(Cc2c(C)nc3nc(SCC(=O)NCc4ccc(F)cc4)nn3c2C)c1,·,1,-7,·,·
COc1cccc(CN(Cc2ccccc2F)S(=O)(=O)c2ccc(S(=O)(=O)NCc3ccccc3)cc2)c1,3,2,4,43*,-8
CCc1ccc(S(=O)(=O)Nc2ccc3c(c2)n(C)c(=O)c(=O)n3C)cc1,·,0,-11,·,·
Cc1nc(N)sc1C(=O)N/N=C/c1ccccc1[N+](=O)[O-],·,1,5,33*,·
Cc1ccc(C(CC(=O)O)NC(=O)CN2C(=O)c3ccccc3C2=O)cc1 (stereo not drawn),-7,1,0,43*,-8
Cc1cc(O)c2c(C)c(CC(=O)N3CCN(C(=O)C4COc5ccccc5O4)CC3)c(=O)oc2c1 (stereo not drawn),1,-2,3,0,0
O=C(O)c1ccc(N2CCCS2(=O)=O)cc1,-2,0,-1,34*,5
OC(CN1CCNCC1)Cn1ccc2ccccc21 (stereo not drawn),·,1,-7,-10,·
O=C1CCCC/C1=C/Nc1cccc(C(F)(F)F)c1,-2,0,0,34*,-3
CCOC(=O)c1sc2ccccc2c1S(=O)(=O)Nc1ccc(CC)cc1,·,0,0,·,·
Nc1ccn([C@H]2CC[C@@H](CO)O2)c(=O)n1,-2,0,5,37*!,-3
O=C(CSc1nc2ccccc2nc1Cc1ccc(Cl)cc1)N1CCCc2ccccc21,·,1,-3,·,·
Cc1c(Cl)cccc1-c1ccc(C(=O)Nc2ccc(F)cc2)o1,·,·,-15,·,·
O=C(Cc1csc(Nc2nc(=S)[nH]c3ccccc23)n1)NCc1ccc(Cl)cc1,0,0,-16,10,-1
Nc1nn(S(=O)(=O)c2ccccc2)cc1-c1ccc([N+](=O)[O-])cc1,?,0,10,-4,74*
Nc1nonc1-c1nc2ccccc2n1CC(=O)N1CCN(c2ccc(F)cc2)CC1,1,1,50*,-30,-11
C=CCn1c(SCC(C)=O)nc2scc(-c3ccc(C)o3)c2c1=O,1,-2,23,-6,-8

# High-throughput results as filed in PubChem.
